The list is not random: actives were taken first. Their share in the collection is about 1.4%.
MmCpn inh: blocks the Methanococcus maripaludis chaperonin Mm-Cpn; Potency, µM (highest dose often 76.9 µM), inactives show top-dose activity, negative = inhibition, hits mostly inhibitors; AID 504842; actives 0.031% (n = 330,000); purified Mm-Cpn ATPase, ADP Transcreener TR-FRET; note: potency is the fitted concentration of half-maximal effect; % is set by controls: 0 for no effect and ±100 for the full control effect; nearly all actives have a fitted effect of over 80% in size
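Reaction buffer contained 30 mM Tris pH 7.4, 100 mM KCl, 5 mM MgCl2 and 1 mM DTT. Mm-CPN (25 nM final) hydrolysed 10 uM ATP over 30 min at 37°C; ADP was read by HTRF.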
KCNH2 3.1 inh: KCNH2 3.1 (human) potassium channel inhibition | U2OS KCNH2 3.1, thallium flux FluxOr; active compounds read low | activity change, % (tested at about 1.8 µM) | actives 0.95% (n = 340,000) | AID 720553;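 active = maximum activity change below -70%; inconclusive = maximum activity change from -70% to -50%; inactive = maximum activity change above -50%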;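 note: thallium influx rate constant from kinetic fluorescence after stimulation buffer; % is set by controls: 0 for no effect and ±100 for the full control effect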
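Kinetic fluorescence (2 min after stimulation buffer) measures Tl+ influx through KCNH2 3.1 expressed by viral transduction in U2OS cells; the rate constant is normalized against DMSO controls serving as positive and negative references.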
S-ASM inh: blocks human secretory acid sphingomyelinase | actives 0.006% (n = 340,000) | placental ASM, HMU-PC fluorogenic substrate, 60 min | P17405 | Potency, µM (series often up to 57.5 µM), for inactives: at the top dose activity change, negative = inhibition, most hits filed as inhibitors; note: potency is the fitted concentration of half-maximal effect
Target sequence (P17405 47-631 limits assumed): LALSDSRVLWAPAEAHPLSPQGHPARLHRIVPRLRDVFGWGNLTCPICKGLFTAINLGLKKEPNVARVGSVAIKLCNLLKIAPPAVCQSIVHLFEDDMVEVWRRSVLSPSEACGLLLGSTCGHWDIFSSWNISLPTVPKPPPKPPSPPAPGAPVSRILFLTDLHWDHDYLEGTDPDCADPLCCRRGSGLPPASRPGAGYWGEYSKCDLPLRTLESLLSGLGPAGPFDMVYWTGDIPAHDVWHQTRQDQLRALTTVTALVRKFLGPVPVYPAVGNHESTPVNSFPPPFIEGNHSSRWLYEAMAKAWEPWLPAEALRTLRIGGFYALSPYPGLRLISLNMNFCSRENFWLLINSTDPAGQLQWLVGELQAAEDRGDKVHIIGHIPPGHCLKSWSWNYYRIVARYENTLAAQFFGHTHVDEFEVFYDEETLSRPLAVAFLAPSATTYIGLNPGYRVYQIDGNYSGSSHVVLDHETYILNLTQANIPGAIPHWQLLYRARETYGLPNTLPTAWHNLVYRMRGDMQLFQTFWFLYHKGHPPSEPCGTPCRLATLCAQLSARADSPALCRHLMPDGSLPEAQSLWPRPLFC
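Fluorescence read-out (Ex 386 nm, Em 447 nm) after stopping the reaction at pH 10. Enzyme: ASM from human placenta; substrate HMU-PC0, 9 uM final; 60 min, 37 °C. Compound preincubation 10 min, ambient temperature.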
KCNH2 WT inh: KCNH2 (human, wildtype) channel inhibition | Q12809 | U2OS, BacMam KCNH2, thallium flux FluxOr; active compounds read low | activity change, % at 1.84 µM | actives 0.37% (n = 340,000);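 active = maximum activity change below -70%; inconclusive = maximum activity change between -70% and -50%; inactive = maximum activity change above -50%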; note: % is set by controls: 0 for no effect and ±100 for the full control effect
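U2OS cells transduced with wild-type KCNH2 virus are loaded with FluxOr dye for 45 min, and thallium flux is measured in kinetic reads before and after stimulation buffer. Rate constants are normalized to DMSO controls.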
p53 reactivation: re-activators of mutant p53; H1299 p53-A138V BP100-luciferase reporter, luminescence, 24 h; actives 0.063% (n = 320,000); Potency, µM (titrated, usually from 92.2 µM), for the others: at the highest dose activity change, positive = activation, most hits filed as activators; AID 504706; note: potency is the fitted concentration of half-maximal effect; % of control where 0% means no effect; nearly all actives have a fitted effect of over 45% in size
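p53-null H1299 cells stably carrying temperature-sensitive p53-A138V and a BP100-luciferase reporter were pinned with compounds (4-point, 1:5 series) and held 24 hrs at 37 deg C. Luminescence was read 10 min after detection reagent.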
uPA generation: blocks generation of uPA at the cell surface. AID 540303. cell surface uPA generation assay, qHTS. actives 0.31% (n = 330,000). Potency, µM (doses to about 38.3 µM), for the others: top-dose activity change, negative = inhibition, most hits filed as inhibitors; active = well fitted inhibition curve with a large enough effect; inconclusive = small, poorly fitted or top-dose-only effect; inactive = no such curve, though single readings can be large or run the other way; tested in mouse RAW 264.7 cells; note: potency is the fitted concentration of half-maximal effect; % is set by controls: 0 for no effect and ±100 for the full control effect; nearly all actives have a fitted effect of over 55% in size
* hit, by the source's call; ? = inconclusive; nt = no result shown. Unless noted, calls come from the whole dose curve; as a rule, active = well fitted curve in the direction sought with a large enough effect; inconclusive = small, poorly fitted or top-dose-only effect, or another doubt; inactive = no such curve, though single readings can be large; an effect the other way counts as inactive or inconclusive.

SMILES | MmCpn inh | KCNH2 3.1 inh | S-ASM inh | KCNH2 WT inh | p53 reactivation | uPA generation
COc1ccc(C)cc1NC(=O)NC1CC(=O)N(c2ccc3c(c2)OCCO3)C1 (stereo not given) | nt | 4 | nt | -6 | nt | nt
CCCCCCn1c(=O)n2n(c1=O)C[C@]1(OC(=O)Nc3c(C)noc3C)CN(S(=O)(=O)c3ccc(C)cc3)C[C@]1(O)C2 | nt | -2 | nt | 1 | nt | nt
O=C(CCCN1CCC(NC(=O)c2ccccc2)CC1)c1ccc(Cl)cc1 | -1% | -106* | -4% | -4 | -6% | 8%
O=C1N(Cc2cccc(Cl)c2)C[C@@H]2C[C@@H](c3cccn3-c3ccccn3)N3CCC[C@@]123 | -4% | -25 | 2% | 26 | -3% | 0%
Oc1ccccc1C1=NC(c2ccccc2)NC(c2ccccc2)C1 (stereo not given) | nt | -1 | nt | 0 | nt | nt
CC1Cc2cc(S(=O)(=O)NCCC(=O)NCc3ccc(F)cc3)ccc2N1C(=O)C1CC1 (stereo not given) | 0% | 22 | -1% | -87* | -11% | ?
COc1cc(-c2noc(C)c2-c2ccc3[nH]ccc3c2)cc(OC)c1OC | 2% | -4 | -26% | -9 | 3% | 0.56µM*
Nc1ccc2cccc(O)c2c1 | nt | 2 | -3% | 4 | nt | -5%
COc1ccc(F)cc1CN1CCN(CC(=O)Nc2ccccc2C(=O)NC2CC2)CC1 | 0% | -106* | 7% | -107* | 0% | 9%
c1ccc(Cc2noc(CN3CCN(C4CCc5ccccc5C4)CC3)n2)cc1 (stereo not given) | 0% | -127* | 2% | 34 | 8% | -15%
Brc1ccc(-c2ccc(/C=N/Nc3nc(N4CCOCC4)nc(N4CCOCC4)n3)o2)cc1 | -1% | -95* | 182% | -5 | -6% | -1%
Cc1n[nH]c(C)c1Sc1ccccc1N=Cc1cc(Cl)cc([N+](=O)[O-])c1O | -1% | -5 | 28% | -133* | -4% | 3%
O=C(Cc1ccc(NC(=O)C2CCCN(C(=O)C3CCC3)C2)cc1)Nc1cccc(C(=O)N2CCCC2)c1 (stereo not given) | nt | nt | 1% | 3 | nt | 10%
O=C(CN1CCCCCC1)N/N=C/c1ccc(Cl)c(Cl)c1 | 1% | -75* | 3% | -1 | 6% | -2%
CC1=NN(c2ccc([N+](=O)[O-])cc2)C(=O)/C1=C\N(C)C | 0% | 17 | 0% | 20 | 21% | -8%
Cc1ccccc1CC1CCN(CCCNC(=O)Nc2ccccc2)CC1 | 0% | -80* | -1% | 30 | nt | -11%
Cc1cccc(-c2nc(CN3CCCC(C(=O)NC4CCCC4)C3)c(C)o2)c1 (stereo not given) | 1% | -82* | 0% | 38 | -7% | nt
O=C(CN1CCN(c2nc(-c3ccc(F)cc3)cs2)CC1)Nc1ccc2c(c1)OCO2 | -15% | -124* | -12% | -1 | -3% | 0%
O=C(CN1CCN(S(=O)(=O)c2ccc(F)cc2)CC1)Nc1ccccc1C(=O)NC1CC1 | 0% | -38 | -1% | -2 | 6% | 3%
CCN(CC)CCSc1nc2ccccc2n1Cc1ccccc1 | -10% | -75* | 0% | ? | ? | 13%
NC(=O)CCC(NC(=O)c1ccc(Cl)cc1)C(=O)NCCc1ccc2c(c1)OCCO2 (stereo not given) | 0% | 1 | 0% | 0 | 2% | 0%
COc1ccc(NC(=O)c2cccc(S(=O)(=O)N3CCc4ccccc43)c2)c(OC)c1 | nt | 9 | nt | -89* | nt | nt
CSCCC(N=C1NS(=O)(=O)c2ccccc21)C(=O)N1CCCC(C(N)=O)C1 (stereo not given) | -1% | -19 | 4% | -6 | 2% | 15%
COc1cccc(C(=O)N2CCCc3ccccc32)c1OC | nt | 3 | nt | -9 | nt | nt
CCOc1cccc(/C=N/NC(=S)Nc2ccccc2[N+](=O)[O-])c1O | -21% | -2 | -1% | -4 | 7% | 6.3µM*
O=C(COC(=O)/C=C/c1ccc(OC(F)F)cc1)NCc1cccs1 | 2% | -2 | 1% | 24 | 14% | 4%
Cc1cc(C)nc(NS(=O)(=O)c2ccc(NS(=O)(=O)c3ccsc3)cc2)n1 | 0% | -89* | 12% | 3 | 2% | 9%
O=c1[nH]c2cc3c(cc2cc1CN(Cc1ccco1)C(=S)NCC1CCCO1)OCCO3 (stereo not given) | 3% | 7 | 36% | nt | -1% | 13µM*
COc1ccc(-c2cc(C(=O)Nc3ccc(C(N)=O)cc3)c3ccccc3n2)cc1OC | 4% | 0 | 58% | 3 | -11% | 2%
